HEK cytotox – cytotoxic compounds in HEK 293 cells; 94,000 tested, 6.6% active; AID 1345083; Potency, µM (titrated, usually from 115 µM), most hits filed as inhibitors; HEK 293 viability, ATP luminescence (CellTiter-Glo), 48-72 h; also: nearly all actives have a fitted effect of over 60% in size
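HEK 293 cells at 250 cells/well were exposed to compounds by pintool transfer for 48 or 72 hr at 37 degree Celsius, 5% CO2. Viability was read as ATP-coupled luminescence with CellTiter-Glo after 10 min at room temperature.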
NPR1 antag – human Npr1 receptor antagonism; P16066; HEK293 hNpr1 GloSensor cGMP, ANP-stimulated luminescence; Potency, µM (titrated, usually from 46.3 µM), most hits filed as inhibitors; 76,000 tested, 1.6% active; AID 1347048; calls by dose curve; also: nearly all actives have a fitted effect of over 60% in size
Target sequence (P16066 whole entry, looked up): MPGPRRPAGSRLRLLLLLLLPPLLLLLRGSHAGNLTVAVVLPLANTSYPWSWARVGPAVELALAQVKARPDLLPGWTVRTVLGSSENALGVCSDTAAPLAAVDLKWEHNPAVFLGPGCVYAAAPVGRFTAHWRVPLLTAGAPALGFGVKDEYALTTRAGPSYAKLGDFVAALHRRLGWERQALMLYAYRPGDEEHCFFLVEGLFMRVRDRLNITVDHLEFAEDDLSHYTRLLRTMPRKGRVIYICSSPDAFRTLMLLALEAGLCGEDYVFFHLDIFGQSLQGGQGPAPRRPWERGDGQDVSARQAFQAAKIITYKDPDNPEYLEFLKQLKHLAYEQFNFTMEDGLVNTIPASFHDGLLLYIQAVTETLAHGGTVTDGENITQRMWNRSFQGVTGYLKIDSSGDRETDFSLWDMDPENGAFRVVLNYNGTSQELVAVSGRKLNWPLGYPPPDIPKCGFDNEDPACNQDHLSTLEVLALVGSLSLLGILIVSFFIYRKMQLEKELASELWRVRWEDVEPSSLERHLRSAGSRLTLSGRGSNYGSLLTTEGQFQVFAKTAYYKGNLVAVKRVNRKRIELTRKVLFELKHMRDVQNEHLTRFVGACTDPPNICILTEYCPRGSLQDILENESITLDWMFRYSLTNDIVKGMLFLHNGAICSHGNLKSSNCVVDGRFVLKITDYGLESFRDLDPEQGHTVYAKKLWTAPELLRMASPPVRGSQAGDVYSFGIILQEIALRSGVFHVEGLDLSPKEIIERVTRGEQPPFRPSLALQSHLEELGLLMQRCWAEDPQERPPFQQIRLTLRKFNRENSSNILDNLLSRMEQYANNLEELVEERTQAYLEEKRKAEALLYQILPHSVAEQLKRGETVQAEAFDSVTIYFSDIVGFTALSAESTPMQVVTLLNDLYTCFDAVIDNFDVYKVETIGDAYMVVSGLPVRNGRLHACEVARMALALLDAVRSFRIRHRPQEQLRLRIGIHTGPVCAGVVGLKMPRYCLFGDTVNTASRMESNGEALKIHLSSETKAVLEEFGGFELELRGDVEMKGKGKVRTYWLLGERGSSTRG
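Compound pre-incubated 30 min at room temperature on GloSensor-loaded HEK293 cells stably carrying hNpr1 and the pGS-40F cGMP biosensor. Stimulation uses hNppA at 0.1 nM final; luminescence is taken at baseline and 20 min post-agonist.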
FLuc inh – blocks purified firefly luciferase enzyme activity | Potency, µM (doses to about 115 µM), usual class: inhibitors | purified P. pyralis luciferase, luminescence, biochemical | P08659 | 76,000 tested, 2.5% active | AID 1347043; also: nearly all actives have a fitted effect of over 65% in size
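Inhibitors were tested against purified firefly luciferase in a biochemical, low-substrate format (both substrates at 10uM) and luminescence measured with a CCD imager.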
NIH3T3 tox – cytotoxic compounds in NIH 3T3 cells; NIH 3T3 viability, CellTiter-Glo ATP luminescence, 48-72 h; 94,000 tested, 4.3% active; Potency, µM (series often up to 96.7 µM), usual class: inhibitors; also: nearly all actives have a fitted effect of over 55% in size
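NIH 3T3 cells at 400 cells/well received 23 nL of compound by pintool and were incubated 48 or 72 h at 37 °C. Viability was read as ATP-coupled CellTiter-Glo luminescence.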
A number is an active result. A selection: hits, their analogues and other compounds. The true share with any hit is near 11%. Unless noted, calls follow the shape of the dose curve; as a rule, active = well fitted curve in the direction sought with a large enough effect; inconclusive = small, poorly fitted or top-dose-only effect, or another doubt; inactive = no such curve, though single readings can be large; an effect the other way counts as inactive or inconclusive.

For O=C(Cc1ccccn1)NC1CCN(C(=O)c2ccc(-c3cncnc3)cc2)CC1 the results were HEK cytotox inactive and NIH3T3 tox inactive.
O=c1cc(N2CCOCC2)oc2c(-c3ccccc3Oc3ccccc3)nccc12 was read as HEK cytotox inconclusive, NPR1 antag inactive, FLuc inh inactive and NIH3T3 tox inconclusive.
For Cc1ccccc1NC(=O)Cc1c[nH]c2ncc(-c3cnn(C)c3)cc12 the results were HEK cytotox inconclusive, NPR1 antag inactive, FLuc inh inactive and NIH3T3 tox 22.4µM.
O=C1c2cnc(-c3cccnc3)nc2OCCN1Cc1ccccc1 was read as HEK cytotox inconclusive, NPR1 antag inactive, FLuc inh inactive and NIH3T3 tox inactive.
Cc1nnc2ccc(N3CCCC(N[S+](=O)([O-])c4cccs4)C3)nn12 (centres undefined) was read as HEK cytotox inactive and NIH3T3 tox inactive.
Screening COCc1cn([C@H]2CO[C@H]3[C@@H]2OC[C@H]3OC(=O)Nc2cccc(C(F)(F)F)c2)nn1 returned HEK cytotox 79µM, NPR1 antag inactive, FLuc inh inactive and NIH3T3 tox inconclusive.
Screening COc1ccc(-c2noc(-c3cccn3CC(=O)N3CCC(C)CC3)n2)cc1F returned HEK cytotox inactive, NPR1 antag inactive, FLuc inh 11µM and NIH3T3 tox inconclusive.
`COc1cc(OC)cc(C(=O)N2CCC3(C2)NC(=O)N(Cc2ccc(Cl)cc2)C3=O)c1` (centres undefined) gave HEK cytotox inconclusive, NPR1 antag inactive, FLuc inh inactive and NIH3T3 tox inconclusive.
For COc1ccc(C(=O)Nc2cc(C3CC3)nn2-c2ccccc2)cc1 the results were HEK cytotox inactive and NIH3T3 tox inactive.
Screening CCCCNC(=O)C1CCN(C(=O)c2ncn3c2COC(c2ccc(OC)cc2)C3)CC1 (centres undefined) returned HEK cytotox inactive, NPR1 antag inactive, FLuc inh inactive and NIH3T3 tox inactive.
Screening Cc1ccccc1-n1nc(C)c([C@H]2C=C[C@@H](OC(=O)NC(C)C)C2)c1C returned HEK cytotox inconclusive, NPR1 antag inactive, FLuc inh inactive and NIH3T3 tox 25µM.
Screening Cc1ccc(C(=O)NC2CCCN(c3cc(-c4ccccc4)[nH]n3)C2)cn1 (centres undefined) returned HEK cytotox inconclusive, NPR1 antag inactive, FLuc inh inconclusive and NIH3T3 tox inconclusive.
Screening Cc1nc(-c2ccc(F)cc2)n(CC(=O)Nc2cc(F)ccc2F)c(=O)c1CCO returned HEK cytotox inconclusive, NPR1 antag inactive, FLuc inh inactive and NIH3T3 tox inactive.
For CNC(=O)CCn1ncc2cc(OCc3ccccc3-c3ccc(F)cc3)ccc21 the results were HEK cytotox 71µM, NPR1 antag inactive, FLuc inh inconclusive and NIH3T3 tox inconclusive.
`Cc1ccc(C)c(C(=O)NCCn2ccn3nc(-c4cc(C)ccc4C)cc3c2=O)c1` gave HEK cytotox 39.8µM, NPR1 antag inactive, FLuc inh inactive and NIH3T3 tox inconclusive.
O=C(c1ccccc1Cl)N1CCCC(C(=O)N2CCCC2c2nc3ccncc3[nH]2)C1 (centres undefined) was read as HEK cytotox inactive and NIH3T3 tox inactive.
For COc1ccc(-c2cc(C(=O)NCCc3ccc(Cl)cc3)c3cnn(C)c3n2)cc1 the results were HEK cytotox inactive and NIH3T3 tox inactive.
`COc1ccc(-c2ccc3nnc(CNC(=O)c4ccccc4F)n3n2)cc1` gave HEK cytotox inactive, NPR1 antag inactive, FLuc inh inactive and NIH3T3 tox inactive.
`COc1ccc(C(=O)N2CCC(N3C(=O)C4(CCCCC4)C3c3ccccc3)CC2)cn1` (centres undefined) gave HEK cytotox inconclusive, NPR1 antag inactive, FLuc inh inactive and NIH3T3 tox inactive.
Screening COc1ccc(-n2nc(C)c([C@@H]3C=C[C@@H](NCc4ccccc4)C3)c2C)cc1 returned HEK cytotox 79µM, NPR1 antag inconclusive, FLuc inh 50µM and NIH3T3 tox inconclusive.
`O=C(c1nc(-c2ccc(Cl)cc2Cl)c2cnccn12)N1CCN(c2ncccn2)CC1` gave HEK cytotox inactive and NIH3T3 tox inactive.
`COc1ccccc1-c1[nH]nc2ncc(C(=O)N(C)c3ccccc3)nc12` gave HEK cytotox 89µM, NPR1 antag inactive, FLuc inh inactive and NIH3T3 tox inconclusive.
CCOc1cc(-c2noc(-c3ncn4c3COC(c3ccc(F)cc3)C4)n2)ccc1OC (centres undefined) was read as HEK cytotox 22µM, NPR1 antag inactive, FLuc inh inactive and NIH3T3 tox 25µM.
For O=C(c1nccc2ccccc12)N1CCC(n2cc(-c3nc(-c4ccccc4)no3)nn2)C1 (centres undefined) the results were HEK cytotox 28µM, NPR1 antag inconclusive, FLuc inh 45µM and NIH3T3 tox inconclusive.
Cc1ccc(CNC(=O)CCC2CCCN(S(=O)(=O)c3ccc(F)cc3)C2)cc1 (centres undefined) was read as HEK cytotox inconclusive, NPR1 antag inactive, FLuc inh inconclusive and NIH3T3 tox inactive.
Screening Cc1cc(OC2CN(Cc3ccc(C(F)(F)F)cc3)C2)ccc1F returned HEK cytotox inconclusive, NPR1 antag inactive, FLuc inh inactive and NIH3T3 tox inconclusive.
For CCOc1ccc(NC(=O)c2cc3c(N4CCSCC4)nc(C)cn3n2)cc1 the results were HEK cytotox inactive, NPR1 antag inactive, FLuc inh inactive and NIH3T3 tox inactive.
For O=C(Cc1ccc(O)cc1)N1CC(CNc2ccccc2)C2(C1)CN(c1ccccc1)C2 (centres undefined) the results were HEK cytotox 50µM, NPR1 antag inactive, FLuc inh inactive and NIH3T3 tox 32µM.
Screening O=C1Nc2ccccc2C12CCN(Cc1cccc3ccccc13)C2 (centres undefined) returned HEK cytotox 79µM and NIH3T3 tox 79µM.
Screening CCCc1nnc(C[C@@H]2C[C@@H](C(C)C)[C@H](CNCc3cccnc3)C=C2C)o1 returned HEK cytotox inconclusive, NPR1 antag inactive, FLuc inh inactive and NIH3T3 tox inactive.
For COc1ccc(C(=O)Nc2ncc(-c3cccc(N(C)C)c3)c3c2OCC3)cc1 the results were HEK cytotox 100µM, NPR1 antag inconclusive, FLuc inh inconclusive and NIH3T3 tox inconclusive.
Screening O=C1NC2(CCN(Cc3ccccc3C(F)(F)F)CC2)Oc2ccccc21 returned HEK cytotox 40µM, NPR1 antag inactive, FLuc inh inactive and NIH3T3 tox inconclusive.
Screening CCOC(=O)[C@H]1[C@@H](O)C(=O)N(C(C)C)C12CCN(C(=O)c1cc(C)oc1C)CC2 returned HEK cytotox inactive and NIH3T3 tox inconclusive.
CC(C)Cn1c(=O)c(C(=O)N2CCN(C(=O)c3ccccc3Cl)CC2)nc2cccnc21 was read as HEK cytotox inactive and NIH3T3 tox inactive.
For COCCN1CCCCCC(O)c2cc(C(=O)N3CCN(c4cccc(OC)c4)CC3)ccc21 (centres undefined) the results were HEK cytotox 40µM, NPR1 antag inactive, FLuc inh inactive and NIH3T3 tox inconclusive.
For CN(C)C(=O)Cc1c[nH]c2ncc(-c3cnn(C)c3)cc12 the results were HEK cytotox inactive, NPR1 antag inactive, FLuc inh inactive and NIH3T3 tox inconclusive.

From PubChem BioAssay
